This passage reports growth results from PubChem BioAssay (NCI).

The panel holds about 83,000 compounds, 20% with a hit somewhere; the sample as a whole holds those more often.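 Testing used 96-well plates and a 48-hour single-concentration exposure. Example: -40 means 40% of the starting cells died.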 Values without a mark were called inactive. Activity calls are given as the source filed them. How the source made its calls: active means growth percent below 10; inactive means the rest.

Test systems include DU-145 prostate; K-562 leukemia; MALME-3M melanoma; MDA-MB-231 breast; RXF 393 renal; SF-268 CNS; SF-295 CNS; SF-539 CNS; UACC-257 melanoma; M14 melanoma; HCT-15 colon; HT29 colon; SNB-75 CNS; SNB-19 CNS; U251 CNS; PC-3 prostate; SK-MEL-5 melanoma; UACC-62 melanoma; LOX IMVI melanoma; SK-MEL-28 melanoma.
Assay in all cases: NCI-60 one-dose screen, 48 h (100 = growth as untreated, 0 = no growth, -100 = all killed)
Common to all, as to conditions: 10 µM

Turning to `N/C(=N\O)c1cn(C2OC(CO)C(O)C2O)c2ncnc(N)c12` (stereo not given), the growth with DU-145 prostate was 0.144% (active); in the experiment on K-562 leukemia, 7.52% (active); in the experiment with MALME-3M melanoma, -78.3% (active); in the experiment with MDA-MB-231 breast, 5.86% (active); in the experiment with RXF 393 renal, -9.98% (active); in the experiment with SF-268 CNS, 9.34% (active). In addition, the growth in the experiment on SF-295 CNS was -16.7% (active); in the experiment on SF-539 CNS it was 1.24% (active); in the experiment with UACC-257 melanoma it was -23.8% (active); in the experiment on M14 melanoma, -28.3% (active); in the experiment with HCT-15 colon, 7.46% (active); in the experiment on HT29 colon, 7.04% (active). Also, the growth in the experiment on SNB-75 CNS was -7.06% (active); in the experiment with SNB-19 CNS, 16.5%; in the experiment on U251 CNS, 10.7%; in the experiment on PC-3 prostate, 4.66% (active); with SK-MEL-5 melanoma, -43% (active); in the experiment with UACC-62 melanoma it was -68.2% (active). Also, the growth is -63.2% (active) with LOX IMVI melanoma and -53.3% (active) in the experiment with SK-MEL-28 melanoma.

For the molecule `O=C(NCCc1nccs1)c1cnc2c(S)cccc2c1`, the growth in the experiment with DU-145 prostate was 22.9%; with K-562 leukemia, 4.3% (active); in the experiment with MALME-3M melanoma, 40.1%; in the experiment on MDA-MB-231 breast, 13.6%; in the experiment on RXF 393 renal, 9.59% (active); in the experiment with SF-268 CNS, 37.7%. In addition, the growth was 38.8% in the experiment on SF-295 CNS; 22.8% in the experiment on SF-539 CNS; 17.7% with UACC-257 melanoma; 10.7% with M14 melanoma; 17.6% in the experiment with HCT-15 colon; 20.4% in the experiment with HT29 colon. For the same molecule, the growth with SNB-75 CNS was 44.1%; in the experiment with SNB-19 CNS, 28.5%; in the experiment with U251 CNS it was 12.8%; in the experiment with PC-3 prostate, 34.2%; with SK-MEL-5 melanoma, -22.1% (active); with UACC-62 melanoma it was -6.53% (active). The growth in the experiment with LOX IMVI melanoma is 2.38% (active); with SK-MEL-28 melanoma, 30.5%.

As to `COc1cc(C2=Nc3c/c(=C\c4c(O)[nH]c5ccc(Cl)cc45)ccc3=N2)cc(OC)c1OC`, the growth in the experiment with DU-145 prostate was 4.46% (active); with K-562 leukemia, 17.3%; in the experiment on MALME-3M melanoma, -51.8% (active); in the experiment with MDA-MB-231 breast, 2.35% (active); in the experiment on RXF 393 renal, 1.13% (active); in the experiment on SF-268 CNS, -51.5% (active). Besides, the growth is 83.3% with SF-295 CNS; -52.4% (active) in the experiment with SF-539 CNS; -77% (active) in the experiment on UACC-257 melanoma; -21.6% (active) with M14 melanoma; 24.8% with HCT-15 colon; -73.3% (active) in the experiment on HT29 colon. Also, the growth in the experiment on SNB-75 CNS was 50.1%; in the experiment with SNB-19 CNS, -30.9% (active); in the experiment with U251 CNS it was -90.6% (active); in the experiment with PC-3 prostate it was 21.7%; with SK-MEL-5 melanoma, -92.2% (active); with UACC-62 melanoma it was 31.8%. For the same molecule, the growth in the experiment on LOX IMVI melanoma was 2.31% (active); in the experiment on SK-MEL-28 melanoma it was -35.7% (active).

Regarding `O=c1c2cccc3c(Nc4ccc(Br)cn4)ccc(c32)c2nc3ccccc3n12`, the growth with DU-145 prostate was 99.4%; with K-562 leukemia, 101%; with MALME-3M melanoma it was 96.3%; in the experiment on MDA-MB-231 breast, 66.2%; with RXF 393 renal it was 99.8%; in the experiment on SF-268 CNS it was 98.3%. For the same molecule, the growth is 87.1% with SF-295 CNS; 89.9% in the experiment with SF-539 CNS; 102% with UACC-257 melanoma; 96.8% in the experiment on M14 melanoma; 72% in the experiment with HCT-15 colon; 94.6% in the experiment with HT29 colon. Moreover, the growth in the experiment on SNB-75 CNS was 44%; in the experiment on SNB-19 CNS it was 85.9%; with U251 CNS, 93.6%; in the experiment on PC-3 prostate it was 76.7%; with SK-MEL-5 melanoma, 76.2%; in the experiment on UACC-62 melanoma, 84.8%. Besides, the growth in the experiment with LOX IMVI melanoma is 87.2%; in the experiment on SK-MEL-28 melanoma, 72.9%.

Turning to `COc1ccc(C(=O)c2sc3nc(-c4cccs4)ccc3c2N)cc1OC`, the growth was 81% with DU-145 prostate; 13% in the experiment with K-562 leukemia; 58.9% in the experiment with MALME-3M melanoma; 43.8% with MDA-MB-231 breast; 66.9% in the experiment with RXF 393 renal; 62.8% in the experiment with SF-268 CNS. The growth in the experiment on SF-295 CNS was 51.3%; in the experiment with SF-539 CNS, 54.6%; with UACC-257 melanoma, 76.3%; in the experiment on M14 melanoma it was 42.1%; with HCT-15 colon it was 37.4%; in the experiment on HT29 colon, 14%. For the same molecule, the growth in the experiment on SNB-75 CNS is 52.1%; with SNB-19 CNS, 71.7%; in the experiment with U251 CNS, 59%; in the experiment with PC-3 prostate, 39%; with SK-MEL-5 melanoma, 24.3%; in the experiment with UACC-62 melanoma it was 59%. For the same molecule, the growth in the experiment with LOX IMVI melanoma is 55%; in the experiment on SK-MEL-28 melanoma, 59.2%.

For the molecule `Nc1ccn([C@@H]2O[C@H](COP(=O)(O)O[C@@H]3C[C@H](n4cc(F)c(=O)[nH]c4=O)O[C@@H]3COP(=O)(O)O[C@@H]3C[C@H](n4cc(F)c(=O)[nH]c4=O)O[C@@H]3COP(=O)(O)O[C@@H]3C[C@H](n4cc(F)c(=O)[nH]c4=O)O[C@@H]3COP(=O)(O)O[C@@H]3C[C@H](n4cc(F)c(=O)[nH]c4=O)O[C@@H]3COP(=O)(O)O[C@@H]3C[C@H](n4cc(F)c(=O)[nH]c4=O)O[C@@H]3COP(=O)(O)O[C@@H]3C[C@H](n4cc(F)c(=O)[nH]c4=O)O[C@@H]3COP(=O)(O)O[C@@H]3C[C@H](n4cc(F)c(=O)[nH]c4=O)O[C@@H]3COP(=O)(O)O[C@@H]3C[C@H](n4cc(F)c(=O)[nH]c4=O)O[C@@H]3COP(=O)(O)O[C@@H]3C[C@H](n4cc(F)c(=O)[nH]c4=O)O[C@@H]3COP(=O)(O)O[C@@H]3C[C@H](n4cc(F)c(=O)[nH]c4=O)O[C@@H]3COP(=O)(O)OCCOCCOCCOCCOCCOCCO)[C@H](O)C2O)c(=O)n1` (stereo not given in full), the growth in the experiment on DU-145 prostate is 41.6%; in the experiment with K-562 leukemia, 53.8%; with MALME-3M melanoma, 64%; with MDA-MB-231 breast, 91.4%; in the experiment with RXF 393 renal, 63.9%; in the experiment with SF-268 CNS, 36.8%. For the same molecule, the growth is 1.32% (active) in the experiment on SF-295 CNS; 10.2% with SF-539 CNS; 44.7% in the experiment on UACC-257 melanoma; 9.25% (active) with M14 melanoma; 44.6% in the experiment on HCT-15 colon; 47.1% in the experiment on HT29 colon. Besides, the growth in the experiment on SNB-75 CNS is 86.3%; in the experiment with SNB-19 CNS, 56.6%; in the experiment on U251 CNS it was 30.3%; in the experiment on PC-3 prostate, 56.1%; with SK-MEL-5 melanoma, 2.12% (active); with UACC-62 melanoma, 25.6%. Moreover, the growth in the experiment with LOX IMVI melanoma is 25.2%; with SK-MEL-28 melanoma it was 52.3%.

Consider `CC(=O)c1ccc(NCn2nc(-c3ccc(Cl)cc3)oc2=S)cc1`, for which the growth was 109% with DU-145 prostate; 88.1% in the experiment on K-562 leukemia; 114% in the experiment on MALME-3M melanoma; 87.8% with MDA-MB-231 breast; 117% in the experiment with RXF 393 renal; 109% in the experiment with SF-268 CNS. In addition, the growth in the experiment with SF-295 CNS is 102%; in the experiment with SF-539 CNS, 95%; in the experiment on UACC-257 melanoma, 93%; in the experiment on M14 melanoma, 104%; in the experiment on HCT-15 colon, 99.3%; in the experiment with HT29 colon, 98.3%. For the same molecule, the growth in the experiment on SNB-75 CNS is 107%; in the experiment with SNB-19 CNS, 95.8%; in the experiment on U251 CNS it was 96.1%; in the experiment with PC-3 prostate, 89.9%; in the experiment on SK-MEL-5 melanoma, 104%; in the experiment with UACC-62 melanoma it was 93.3%. The growth in the experiment with LOX IMVI melanoma is 90.3%; with SK-MEL-28 melanoma, 95.5%.

With `CCCCN(CCCC)c1ccc(C(=NC(C)CCCN(CC)CC)c2ccc(N(C)C)cc2)cc1` (stereo not given), the growth with DU-145 prostate was 21.1%; with K-562 leukemia, -51.3% (active); with MALME-3M melanoma, -77.9% (active); in the experiment on MDA-MB-231 breast, -79.4% (active); in the experiment with RXF 393 renal, -84% (active); in the experiment on SF-268 CNS, -43.4% (active). Also, the growth with SF-295 CNS was -72% (active); in the experiment with SF-539 CNS, -73.2% (active); with UACC-257 melanoma it was -70.6% (active); with M14 melanoma, -83% (active); with HCT-15 colon, -79.8% (active); in the experiment on HT29 colon, -71.9% (active). Besides, the growth is -34% (active) in the experiment on SNB-75 CNS; -23% (active) in the experiment with SNB-19 CNS; -79.9% (active) in the experiment with U251 CNS; -42.4% (active) in the experiment on PC-3 prostate; -99.6% (active) with SK-MEL-5 melanoma; -73.5% (active) in the experiment on UACC-62 melanoma. The growth was -96.7% (active) in the experiment on LOX IMVI melanoma and -72.1% (active) in the experiment on SK-MEL-28 melanoma.
